Measurements as given in PubChem BioAssay AID1159554 (Broad Institute, 2015).
In all, about 94,000 compounds went through this assay and about 2,100 (2.2%) were called active. The sample holds actives, similar compounds and a random draw of the others, so the mix is not that of the screen. Cut-off read from the data, not from the text of the source: active = activity change below about -80%; inconclusive = no clear call, values can overlap the other calls; inactive = above that.

assay: Dd2 malaria parasite growth inhibition – SYBR Green fluorescence, single dose replicates, primary screen (AID 1159554); conditions: P. falciparum Dd2 growth, 72 h, at 10 µM, stronger effect = lower value

| SMILES | activity change |
| --- | --- |
| CO[C@H]1CN(C)C(=O)c2ccc(NC(C)=O)cc2OC[C@@H](C)N(C(=O)c2ccccn2)C[C@@H]1C | 13.4% (inactive) |
| C[C@@H](C(=O)N(C)C[C@H]1OCc2ccccc2-c2c(n(C)c3ccccc23)C(=O)N([C@@H](C)CO)C[C@@H]1C)c1ccccc1 | -70% (inactive) |
| Cc1noc(C)c1S(=O)(=O)Nc1ccc2c(c1)C(=O)N([C@@H](C)CO)C[C@H](C)[C@H](CN(C)Cc1ccc(C(=O)Nc3ccccc3N)cc1)O2 | -52.6% (inactive) |
| COCC#Cc1ccc([C@@H]2[C@@H](CO)N3C(=O)CN(C(=O)C4CCCC4)C[C@@H]23)cc1 | -28.5% (inactive) |
| O=C(C1CCC1)N1CC[C@@H]2[C@H]1c1cc(C#Cc3ccc(F)cc3)ccc1N[C@@H]2CO | -70.8% (inactive) |
| CCNC(=O)C[C@@H]1CC[C@H]2[C@@H](COc3ccc(NC(=O)Cc4cccs4)cc3C(=O)N2C)O1 | 3.93% (inactive) |
| CC(C)NC(=O)Nc1ccc2c(c1)CC(=O)N([C@H](C)CO)C[C@@H](C)[C@@H](CN(C)Cc1ccc(C(=O)Nc3ccccc3N)cc1)O2 | -49.7% (inactive) |
| C[C@@H]1CCCCO[C@H](CN(C)C(=O)Nc2ccc(C(F)(F)F)cc2)[C@H](C)CN([C@H](C)CO)C(=O)c2cc(NC(=O)Nc3ccc(C(F)(F)F)cc3)ccc2O1 | -80.3% (active) |
| CO[C@@H]1CN(C)C(=O)c2cc(NC(=O)Nc3ccc(F)cc3)ccc2OC[C@@H](C)NC[C@@H]1C | 13.3% (inactive) |
| CNC[C@H]1Oc2cc(C#Cc3ccccn3)ccc2S(=O)(=O)N([C@H](C)CO)C[C@@H]1C | -6.84% (inactive) |
| C[C@H](CO)N1C[C@H](C)[C@H](CN(C)S(C)(=O)=O)Oc2c(NC(=O)c3ccc(-c4nccs4)cc3)cccc2C1=O | -3.36% (inactive) |
| C[C@@H]1CCCCO[C@H](CN(C)C(=O)Nc2cccc3ccccc23)[C@H](C)CN([C@@H](C)CO)C(=O)c2cc(NC(=O)CCCN(C)C)ccc2O1 | 0.619% (inactive) |
| COc1ccc2c3c(n(C)c2c1)[C@@H](CO)N(C(=O)NC1CCCC1)CC31CCN(C(C)=O)CC1 | -2.48% (inactive) |
| COc1ccc(S(=O)(=O)N2CCCCN3[C@H](CO)[C@@H](c4ccc(C#CC(C)C)cc4)[C@H]3C2)cc1 | -38.8% (inactive) |
| Cc1ccccc1S(=O)(=O)N1[C@@H](C#N)[C@H](c2ccccc2)[C@@H]1CO | 20.4% (inactive) |
| C[C@@H]1CCCCO[C@H](CN(C)Cc2ccc(Cl)c(Cl)c2)[C@@H](C)CN([C@@H](C)CO)C(=O)c2cc(NC(=O)Nc3ccccc3)ccc2O1 | -83% (active) |
| C[C@H](CO)N1C[C@H](C)[C@@H](CN(C)S(C)(=O)=O)Oc2c(NC(=O)c3ccc(-c4nccs4)cc3)cccc2C1=O | -4.15% (inactive) |
| O=C(Nc1ccccc1F)N1C[C@H]2[C@@H](c3ccccc31)[C@@H](CO)N2C(=O)Cc1cccnc1 | 13.8% (inactive) |
| O=C(c1ccc(F)cc1)N1CC(=O)N2[C@H](C1)[C@@H](c1ccc(C#CC3CC3)cc1)[C@@H]2CO | -8.1% (inactive) |
| C[C@H]1CN([C@@H](C)CO)C(=O)c2cc(-c3ccncc3)cnc2O[C@@H]1CN(C)C(=O)C1CCCCC1 | -1.12% (inactive) |

| SMILES | activity change |
| --- | --- |
| Cc1nc(N2[C@H](CO)[C@H](c3ccccc3)[C@H]2CNCC2CCCCC2)sc1C | -96.4% (active) |
| CC(C)(C)[S@@](=O)N1Cc2cc(C(=O)N3CCCCC3)nc(-c3cccc(-c4cccc(C#N)c4)c3)c2[C@H]1CCO | -13.7% (inactive) |
| CC(C)NC(=O)Nc1cccc2c1O[C@H](CN(C)CC1CCCCC1)[C@H](C)CN([C@H](C)CO)C2=O | -26.3% (inactive) |
| CCS(=O)(=O)N1[C@H](CO)[C@@H](c2ccccc2)C12CN(C(=O)c1ccccc1F)C2 | -5.45% (inactive) |
| CCCNC(=O)C[C@@H]1CC[C@H]2[C@@H](COC[C@@H](O)CN2Cc2ccccc2F)O1 | 7.46% (inactive) |
| COc1ccc2c3c([nH]c2c1)[C@@H](CO)N(C(=O)NC(C)C)CC31CCN(C(=O)c2ccccn2)CC1 | -13% (inactive) |
| CC(=O)N(C)C[C@@H]1Oc2cc(-c3cncnc3)ccc2S(=O)(=O)N([C@@H](C)CO)C[C@H]1C | 21.6% (inactive) |
| COCCNC[C@@H]1[C@H](c2ccccc2)[C@H](CO)N1c1nc(C)c(C)s1 | -28.1% (inactive) |
| COc1ccc2c3c([nH]c2c1)[C@@H](CO)N(Cc1cc(F)ccc1F)CC31CCN(C(=O)C2CCC2)CC1 | -88% (active) |
| CC(C)NC(=O)Nc1ccc2c(c1)C(=O)N([C@@H](C)CO)C[C@@H](C)[C@H](CN(C)Cc1ccc(Cl)c(Cl)c1)OCCCC[C@H](C)O2 | -77.6% (inactive) |
| C/C=C/c1ccc([C@@H]2[C@H](CO)N(CC3CCCC3)C23CN(C(=O)CC2CC2)C3)cc1 | -85% (active) |
| C[C@@H]1CN([C@H](C)CO)C(=O)Cc2cc(NC(=O)Nc3ccccc3)ccc2O[C@H]1CN(C)Cc1ccc(Cl)c(Cl)c1 | -5.47% (inactive) |
| CC(=O)N(C)C[C@H]1Oc2cc(C#Cc3ccccc3F)ccc2S(=O)(=O)N([C@H](C)CO)C[C@@H]1C | -24.1% (inactive) |
| CC(C)(C)[S@](=O)N1Cc2cc(C(=O)N[C@@H]3CCN(Cc4ccccc4)C3)nc(-c3cccc(-c4ccncc4)c3)c2[C@@H]1CCO | -81.2% (active) |
| CC(C)(C)[S@](=O)N1Cc2cc(C(=O)N3CCCCC3)nc(-c3cccc(Br)c3)c2[C@@H]1CCO | -2.81% (inactive) |
| O=C(NCCN1CCCC1)[C@@H]1N[C@@H]2c3ccc(-c4ccccc4)c(=O)n3C[C@@H]2[C@H]1CO | -12.1% (inactive) |
| COCC(=O)Nc1ccc2c(c1)C(=O)N(C)[C@H]1CC[C@@H](CC(=O)Nc3cn(C)nc3C)O[C@@H]1CO2 | -1.96% (inactive) |
| C[C@@H]1CN([C@H](C)CO)C(=O)c2cc(Br)cnc2O[C@@H]1CN(C)Cc1cncnc1 | 25.3% (inactive) |
| COc1cccc(C#Cc2cnc3c(c2)C(=O)N([C@H](C)CO)C[C@@H](C)[C@@H](CN(C)C(=O)C2CCC2)O3)c1 | -84.4% (active) |
| CCC(=O)N1C[C@H](C)[C@H](OC)CN(C)C(=O)c2ccc(NC(=O)Nc3cccc(F)c3)cc2OC[C@@H]1C | -41.8% (inactive) |

| SMILES | activity change |
| --- | --- |
| COc1ccc(C#Cc2cnc3c(c2)C(=O)N([C@H](C)CO)C[C@@H](C)[C@@H](CN(C)C(=O)CN(C)C)O3)cc1 | -58.5% (inactive) |
| C[C@@H]1CN([C@H](C)CO)C(=O)Cc2cc(NC(=O)Nc3ccc4c(c3)OCO4)ccc2O[C@H]1CN(C)Cc1ccc(C(=O)O)cc1 | 21.4% (inactive) |
| O=C(C1CCCCC1)N1CC2(C1)[C@H](c1ccccc1)[C@@H](CO)N2Cc1cncnc1 | 32.5% (inactive) |
| C[C@H]1CN([C@@H](C)CO)S(=O)(=O)c2ccc(C#CCN(C)C)cc2O[C@H]1CN(C)C(=O)c1ccccc1F | -28.9% (inactive) |
| COCC(=O)Nc1ccc2c(c1)OC[C@H](C)N(C(=O)Cc1ccccn1)C[C@H](C)[C@@H](OC)CN(C)C2=O | 41.2% (inactive) |
| COc1ccc2c3c([nH]c2c1)[C@@H](CO)N(Cc1ccccc1OC)CC31CCN(C)CC1 | 35.1% (inactive) |
| C[C@@H]1CN([C@H](C)CO)S(=O)(=O)c2ccc(C#CC3CC3)cc2O[C@H]1CN(C)Cc1ccccc1F | -16.8% (inactive) |
| Cc1noc(C)c1S(=O)(=O)Nc1ccc2c(c1)C(=O)N([C@@H](C)CO)C[C@@H](C)[C@H](CN(C)C(=O)Nc1cccc3ccccc13)O2 | 16.8% (inactive) |
| O=C(C[C@@H]1CC[C@@H]2[C@H](COC[C@@H](O)CN2Cc2cc(F)cc(F)c2)O1)NCc1cccc(F)c1 | -16.3% (inactive) |
| O=C(CC1CC1)N1CC[C@@H]2[C@@H](CO)Nc3ccc(-c4ccccc4)cc3[C@@H]21 | 4.83% (inactive) |
| C[C@H](CO)N1C[C@H](C)[C@H](CN(C)Cc2ccc(C(=O)Nc3ccccc3N)cc2)Oc2ccc(NS(C)(=O)=O)cc2C1=O | -28.4% (inactive) |
| Cc1ccccc1-c1ccc2c(c1)O[C@H](CN(C)Cc1ccc(C(=O)O)cc1)[C@@H](C)CN([C@H](C)CO)S2(=O)=O | -8.07% (inactive) |
| CCC(=O)N1CC2(C1)CN(Cc1cc(F)ccc1F)[C@@H](CO)c1[nH]c3cc(OC)ccc3c12 | -89.9% (active) |
| Cc1ccc(S(=O)(=O)Nc2ccc3c(c2)C(=O)N([C@@H](C)CO)C[C@@H](C)[C@H](CN(C)Cc2ccc(Cl)c(Cl)c2)OCCCC[C@@H](C)O3)cc1 | -43.2% (inactive) |
| CCCN(C)C[C@H]1OCCCC[C@@H](C)Oc2ccc(NC(=O)Nc3ccc(F)cc3)cc2C(=O)N([C@@H](C)CO)C[C@H]1C | -91.5% (active) |
| C[C@@H]1CN([C@@H](C)CO)C(=O)c2cc(NC(=O)Cc3ccccc3)ccc2O[C@@H](C)CCCCO[C@H]1CN(C)C(=O)Nc1cccc2ccccc12 | -86.1% (active) |
| COc1ccc(NC(=O)Nc2ccc3c(c2)C(=O)N([C@@H](C)CO)C[C@H](C)[C@@H](CN(C)C(=O)Nc2cccc4ccccc24)OCCCC[C@@H](C)O3)cc1 | -66% (inactive) |
| Cc1noc(C)c1NC(=O)N(C)C[C@H]1Oc2ccc(NC(=O)Cn3cnnn3)cc2CC(=O)N([C@H](C)CO)C[C@@H]1C | 26.5% (inactive) |
| CCS(=O)(=O)Nc1ccc2c(c1)C(=O)N(C)[C@@H]1CC[C@H](CC(=O)N3CCCCC3)O[C@@H]1CO2 | 6.13% (inactive) |
| C[C@H](CO)N1C[C@H](C)[C@H](CN(C)C(=O)C2CCCCC2)Oc2ncc(C#CC3CC3)cc2C1=O | -16.5% (inactive) |
